For four molecules, composite z-score and z-score results are on record in PubChem BioAssay.

Calls of active or inactive are those of the source. Unless noted, how the calls were made is not given here.

For experiment [1], the system named is Wnt5a (protein binding on small-molecule microarray). Nature of the experiment: small molecules binding Wnt5a protein – biophysical, small-molecule microarray, 635/667 nm fluorescence, primary screen (AID 1142).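 Further: fluorescence read at 667 nm with signal to noise per printed feature.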 Particulars: 635 nm fluorescence, higher = more signal.
A short description of experiment [2]: ATP-based viability of Huh7 replicon cells – cell-based, CellTiter-Glo luminescence, basal, 48 h, cytotoxicity control for HCV replication inhibitor project, primary screen (AID 1143).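 Further: Huh7 hepatoma cells carrying a hepatitis C replication reporter with no stimulus; test concentration not given here.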 Particulars: higher = more signal, called active from +8 up or from −8 down. A general note: Replicon systems follow genome replication, usually without infectious particles.
The nature of experiment [3]: Pseudomonas biofilm growth suppression – PAO1 strain, BacTiter-Glo luminescence, LB-PBS, primary screen (AID 1144). Particulars: P. aeruginosa PAO1 biofilm, 12 h, higher = more signal.
Experiment [4] is described as follows: basal CRE-LacZ reporter activity in PC12 – cell-based, unstimulated, primary screen (AID 1145). Particulars: no forskolin, luminescence, 4.5 h, higher = more signal, called active from +8 up or from −8 down.
Experiment [5] is described as follows: forskolin-driven CRE-LacZ activity in PC12 – cell-based, CRE-LacZ reporter, forskolin-stimulated, primary screen (AID 1146).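 Further: PC12 cells with 6xCRE LacZ reporter stimulated by forskolin 10 µM; beta-galactosidase reporter signal reflecting CREB driven transcription.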 Particulars: luminescence, 4.5 h, higher = more signal, called active from +8 up or from −8 down.
The target in experiment [6] is Streptavidin (Streptomyces avidinii) (UniProt P22629). Nature of the experiment: compounds binding control protein streptavidin – biophysical, small-molecule microarray, 635/667 nm fluorescence, artefact control for SMM compound annotation, primary screen (AID 1147).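 Further: signal reflects streptavidin binding to arrayed compounds as a control protein.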 Particulars: higher = more signal.
Sequence of Streptavidin (Streptomyces avidinii) (P22629 whole entry, looked up): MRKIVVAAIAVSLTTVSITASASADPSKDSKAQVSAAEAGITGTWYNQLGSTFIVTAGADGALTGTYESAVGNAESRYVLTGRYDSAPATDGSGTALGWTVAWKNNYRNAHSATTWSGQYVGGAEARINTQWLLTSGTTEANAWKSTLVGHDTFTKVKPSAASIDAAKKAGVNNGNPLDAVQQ
A short description of experiment [7]: probe aInhba binding on compound microarray – biochemical, small-molecule microarray, 635/667 nm fluorescence, primary screen (AID 1148).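 Further: score merges 667nm spot fluorescence with signal-to-noise for antibody binding to printed compounds.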 The following applies: higher = more signal.
The target of experiment [8] is Torsin-1A (Homo sapiens) (UniProt O14656). Nature of the experiment: TOR1A wild-type binding on microarray – cell lysate, small-molecule microarray, lysate, 635/667 nm, primary screen (AID 1149). Particulars: COS7 hTOR1A-WT lysate, 635 nm fluorescence, higher = more signal.
Sequence of Torsin-1A (Homo sapiens) (O14656 whole entry, looked up): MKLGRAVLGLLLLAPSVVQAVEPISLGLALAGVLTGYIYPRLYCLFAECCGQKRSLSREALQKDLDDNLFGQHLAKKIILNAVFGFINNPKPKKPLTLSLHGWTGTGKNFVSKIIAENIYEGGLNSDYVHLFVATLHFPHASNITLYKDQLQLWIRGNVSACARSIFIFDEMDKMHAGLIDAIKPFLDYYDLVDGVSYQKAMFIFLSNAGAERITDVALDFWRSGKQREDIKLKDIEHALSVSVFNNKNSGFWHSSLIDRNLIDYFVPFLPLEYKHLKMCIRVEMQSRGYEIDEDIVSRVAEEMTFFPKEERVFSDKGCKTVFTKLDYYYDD
Experiment [9] shares this target. Nature of the experiment: torsin A mutant lysate binding on microarrays – cell lysate, small-molecule microarray, COS7 lysate, 635/667 nm fluorescence, primary screen (AID 1150).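 Further: score pools 667 nm emission and signal to noise measuring lysate protein binding.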 The following applies: COS7 hTOR1A mutant lysate, 635 nm fluorescence, higher = more signal.
Experiment [10] concerns Sonic hedgehog protein (Shh). Nature of the experiment: Sonic hedgehog microarray binding compounds – biochemical, small-molecule microarray, 635/667 nm fluorescence, primary screen (AID 1151).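 Further: Shh protein binding to compounds spotted on small-molecule microarray slides; score combines spot fluorescence intensity with signal-to-noise across triplicate slides.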 Particulars: 635 nm fluorescence, higher = more signal.
Experiment [11] is described as follows: optical density shifts of acrAB sulA E. coli – strain DRC41, OD650, 48 h, E. coli filamentation inducer project, primary screen (AID 1152).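 Further: E. coli MC1000 strain DRC41 lacking acrAB efflux pump and sulA.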 Particulars: higher = more signal, called active from +8 up or from −8 down.
A short description of experiment [12]: probe aLefty1 binding on compound microarray – biochemical, small-molecule microarray, 635/667 nm fluorescence, primary screen (AID 1153).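 Further: score merges spot fluorescence with signal-to-noise ratio from the scanned slide images.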 Particulars: higher = more signal.
Experiment [13] is described as follows: plasmodial surface anion channel blockers, osmotic lysis – cell-based, P. falciparum Indochina, OD700, 1 h, primary screen (AID 1154). Particulars: P. falciparum Indochina infected RBC osmotic lysis, higher = more signal, called active from +8 up or from −8 down.
A short description of experiment [14]: plasmodial surface anion channel blockers, osmotic lysis – cell-based, P. falciparum Indochina, OD700, 2 h, primary screen (AID 1155).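 Further: lysis reports solute entry through the parasite surface anion channel PSAC.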 The following applies: P. falciparum Indochina infected erythrocytes, higher = more signal, called active from +8 up or from −8 down.
A short description of experiment [15]: changes in parasitized red cell lysis, either direction – P. falciparum Indochina, OD700, 3 h, PSAC antagonist project, primary screen (AID 1156). Particulars: P. falciparum-infected erythrocytes, osmotic lysis, higher = more signal, called active from +8 up or from −8 down.
Experiment [16] can be described thus: plasmodial surface anion channel blockers, osmotic lysis – cell-based, P. falciparum Indochina, OD700, 18 h, primary screen (AID 1157). Particulars: P. falciparum Indochina infected erythrocytes, osmotic lysis OD700, 18 h; higher = more signal, called active from +8 up or from −8 down.
Experiment [17] can be described thus: S6 kinase pathway phospho-S6 level changes – cell-based, A549, cytoblot, luminescence, serum-stimulated, primary screen (AID 1158).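 Further: serum-stimulated A549 lung adenocarcinoma cells; signal is phosphorylated S6 detected by cytoblot immunostaining with HRP secondary.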 Particulars: 5 h, higher = more signal.
Experiment [18] concerns the target NADPH oxidase 2 (Homo sapiens) (UniProt P04839). Description: compounds shifting NOX2 Amplex Red fluorescence – cell-based, HEK293-NOX2, PMA-stimulated, NOX inhibitor project, primary screen (AID 1159). Further: test concentration not given here. Particulars: 45 min, higher = more signal, called active from +8 up or from −8 down.
Experiment [19] addresses NADPH oxidase 4 (Homo sapiens) (UniProt Q9NPH5). Description: compounds shifting NOX4 Amplex Red fluorescence – cell-based, HEK293-NOX4, tetracycline-induced, NOX inhibitor project, primary screen (AID 1160). Particulars: HEK293-NOX4, Amplex Red H2O2 fluorescence, 45 min; higher = more signal, called active from +8 up or from −8 down.
Experiment [20] concerns the target NADPH oxidase 5 (Homo sapiens) (UniProt Q96PH1). Description: compounds shifting NOX5 Amplex Red fluorescence – cell-based, HEK293-NOX5, NOX inhibitor project, primary screen (AID 1161). Particulars: HEK293-NOX5, ionomycin, 45 min, higher = more signal.

Sequence of NADPH oxidase 4 (Homo sapiens) (Q9NPH5 whole entry, looked up): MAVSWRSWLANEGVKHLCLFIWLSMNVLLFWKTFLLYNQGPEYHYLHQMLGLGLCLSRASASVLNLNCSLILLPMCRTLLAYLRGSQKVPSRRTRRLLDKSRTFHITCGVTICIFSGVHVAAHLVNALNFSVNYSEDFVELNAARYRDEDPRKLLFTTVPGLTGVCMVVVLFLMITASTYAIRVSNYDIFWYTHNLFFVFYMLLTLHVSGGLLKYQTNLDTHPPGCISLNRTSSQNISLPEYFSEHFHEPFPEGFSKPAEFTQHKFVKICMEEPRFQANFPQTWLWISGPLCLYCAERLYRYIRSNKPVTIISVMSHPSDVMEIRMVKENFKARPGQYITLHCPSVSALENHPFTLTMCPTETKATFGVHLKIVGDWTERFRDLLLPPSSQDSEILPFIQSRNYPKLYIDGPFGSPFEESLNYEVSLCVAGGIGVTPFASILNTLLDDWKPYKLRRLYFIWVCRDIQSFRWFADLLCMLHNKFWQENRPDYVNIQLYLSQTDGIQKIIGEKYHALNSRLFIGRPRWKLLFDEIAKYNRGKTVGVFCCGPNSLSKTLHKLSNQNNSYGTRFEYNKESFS
Sequence of NADPH oxidase 5 (Homo sapiens) (Q96PH1 whole entry, looked up): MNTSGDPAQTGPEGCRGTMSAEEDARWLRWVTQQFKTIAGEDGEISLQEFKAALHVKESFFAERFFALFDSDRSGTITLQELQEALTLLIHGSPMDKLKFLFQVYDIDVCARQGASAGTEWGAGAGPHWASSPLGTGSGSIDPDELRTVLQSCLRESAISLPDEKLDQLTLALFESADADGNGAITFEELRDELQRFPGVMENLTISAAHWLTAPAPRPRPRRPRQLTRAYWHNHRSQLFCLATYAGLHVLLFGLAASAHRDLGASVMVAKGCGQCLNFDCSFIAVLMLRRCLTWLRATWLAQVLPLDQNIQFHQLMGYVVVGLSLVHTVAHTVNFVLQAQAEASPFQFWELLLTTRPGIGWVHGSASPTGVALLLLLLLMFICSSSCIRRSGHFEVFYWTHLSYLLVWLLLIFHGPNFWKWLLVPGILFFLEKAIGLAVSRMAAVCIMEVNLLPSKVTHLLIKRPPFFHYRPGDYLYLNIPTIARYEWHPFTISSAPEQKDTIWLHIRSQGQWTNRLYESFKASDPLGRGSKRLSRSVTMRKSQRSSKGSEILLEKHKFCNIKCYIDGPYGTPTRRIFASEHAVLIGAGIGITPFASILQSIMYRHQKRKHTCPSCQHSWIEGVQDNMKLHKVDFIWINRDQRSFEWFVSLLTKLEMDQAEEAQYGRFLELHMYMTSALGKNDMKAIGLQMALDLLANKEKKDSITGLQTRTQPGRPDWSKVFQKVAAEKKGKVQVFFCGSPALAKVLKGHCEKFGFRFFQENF
Sequence of NADPH oxidase 2 (Homo sapiens) (P04839 whole entry, looked up): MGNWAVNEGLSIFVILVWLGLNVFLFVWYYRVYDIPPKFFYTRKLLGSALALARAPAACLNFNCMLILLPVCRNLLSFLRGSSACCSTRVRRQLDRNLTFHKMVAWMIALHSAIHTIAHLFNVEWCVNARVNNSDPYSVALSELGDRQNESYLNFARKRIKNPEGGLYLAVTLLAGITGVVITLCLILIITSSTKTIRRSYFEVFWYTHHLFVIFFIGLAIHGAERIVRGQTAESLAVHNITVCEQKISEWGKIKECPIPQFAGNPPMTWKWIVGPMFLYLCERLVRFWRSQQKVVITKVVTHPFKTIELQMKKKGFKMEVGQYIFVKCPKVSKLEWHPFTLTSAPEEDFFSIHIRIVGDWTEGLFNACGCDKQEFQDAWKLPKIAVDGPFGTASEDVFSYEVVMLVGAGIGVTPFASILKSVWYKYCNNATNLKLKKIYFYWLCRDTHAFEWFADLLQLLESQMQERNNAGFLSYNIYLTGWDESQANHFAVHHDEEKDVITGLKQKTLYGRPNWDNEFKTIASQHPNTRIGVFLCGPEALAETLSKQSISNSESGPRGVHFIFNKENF

As to `C=C(CCCC)/C(=C/C[C@@H](OC(C)=O)c1cccc(OCCO)c1)c1cc(C(=O)OC)ccc1OC`, the composite z-score is -0.257 in experiment [1]; -0.697 in experiment [6]; -0.0645 in [7]; 0.146 in the experiment with Torsin-1A (Homo sapiens) [8]; -0.558 in the experiment with Torsin-1A (Homo sapiens) [9]; 1.48 in [10]. In experiment [12], this molecule showed a composite z-score of -0.0969. Also, the z-score was -0.917 (inactive) in [2]; 0.198 (inactive) in experiment [3]; 4.5 (inactive) in experiment [4]; 1.48 (inactive) in experiment [5]; 0.198 (inactive) in experiment [11]; 17.4 (active) in experiment [13]. The z-score was 3.45 (inactive) in experiment [14]; 1.42 (inactive) in experiment [15]; 1.02 (inactive) in [16]; 0.0322 in experiment [17]; -2.13 (inactive) in [18]; -1.16 (inactive) in [19]. For the same molecule, the z-score in experiment [20] was -1.88.
For the molecule `[N-]=[N+]=Nc1ccccc1C[C@@]1(C(=O)NCC(O)CO)N=C(c2ccc(OCCCO)cc2)O[C@@H]1c1ccccc1N=[N+]=[N-]` (stereo not given in full), the composite z-score in [1] is 1.28; in [6], 1.23; in [7] it was -0.0504; in the experiment with Torsin-1A (Homo sapiens) [8], 1.53; with Torsin-1A (Homo sapiens) [9], 0.0816; in experiment [10], -0.59. In [12], this molecule came in with a composite z-score of -0.281. In addition, the z-score is -4.99 (inactive) in [2]; -0.0717 (inactive) in experiment [3]; 0.825 (inactive) in experiment [4]; -1.42 (inactive) in experiment [5]; -0.193 (inactive) in experiment [11]; 30.3 (active) in [13]. For the same molecule, the z-score in [14] was 29.2 (active); in experiment [15] it was 0.0029 (inactive); in [16], 8.12 (active); in experiment [17] it was 0.191; in [18], -1.55 (inactive); in experiment [19] it was 0.776 (inactive). In experiment [20], the z-score was found to be 1.85.
`COC(=O)C(CC#Cc1ccc2c(c1)[C@]1(C(=O)N2)[C@H](c2ccccc2OCCO)N2[C@H](c3ccccc3)[C@H](c3ccccc3)OC(=O)[C@H]2[C@@H]1C(=O)N1CCN(c2ncccn2)CC1)C(=O)OC`: the composite z-score in experiment [1] was 0.253; in [6], 1.06; in experiment [7], -0.0695; with Torsin-1A (Homo sapiens) [8], 1.03; with Torsin-1A (Homo sapiens) [9] it was 0.498; in experiment [10] it was 1.11. Besides, in experiment [12], the composite z-score was -0.0984. The z-score in [2] was -4.92 (inactive); in experiment [3], -0.321 (inactive); in experiment [4] it was -0.375 (inactive); in [5], 2.68 (inactive); in [11], -0.577 (inactive); in experiment [13], 3.02 (inactive). Further, the z-score in [14] was 1.49 (inactive); in [15] it was 0.928 (inactive); in [16], 0.565 (inactive); in [17], -0.512; in [18], 0.803 (inactive); in experiment [19] it was 0.849 (inactive). Also, the z-score in [20] was determined as 2.23.
As for `COC(=O)[C@@]1(Cc2ccccc2)[C@H]2c3cc(C(=O)N(C)C)n(Cc4nc5ccccc5[nH]4)c3C[C@H]2CN1C(=O)c1ccccc1`, the composite z-score in [1] was 0.118; in experiment [6], 1.26; in experiment [7], 0.337; with Torsin-1A (Homo sapiens) [8], 0.626; in the experiment with Torsin-1A (Homo sapiens) [9] it was 0.853; in experiment [10] it was -0.441. This molecule displayed a composite z-score in experiment [12] of 0.0063. In addition, the z-score was -2.07 (inactive) in experiment [2]; -0.142 (inactive) in experiment [3]; 0.959 (inactive) in experiment [4]; -0.0536 (inactive) in experiment [5]; 0.989 (inactive) in experiment [11]; 4.51 (inactive) in experiment [13]. For the same molecule, the z-score in experiment [14] was -0.2 (inactive); in [15] it was 0.57 (inactive); in experiment [16], -0.949 (inactive); in experiment [17], 0.965; in experiment [18], -0.273 (inactive); in experiment [19], 0.839 (inactive). The z-score in experiment [20] is -0.155.
